PMC7819943, “Rice protein-binding microarrays: a tool to detect cis-acting elements near promoter regions in rice”
Over roughly 68,000 sequences, “fluorescence intensity (a.u.)” has its median near 9,100; the highest 2% begin near 16,000. The full list was thinned out, with the highest values kept by preference.

Each sequence was assayed against OsWRKY34 (Oryza sativa, UniProt Q0JBA9 1-250) (assay: protein-binding microarray (RPBM); PBS, 2% BSA, 51.3 ng/ul salmon testes DNA, 50 uM zinc acetate, 200 nM TF, 25 C, 1 h; high values mean tight binding). Conditions: protein: recombinant; tags: N-terminal polyhistidine and DsRed monomer fusion (pET32a); label: CyDye5-dUTP incorporated in the synthesized complementary strand; 3' TTTTT single-stranded linker to array surface; dsDNA, one strand shown.
Method in brief: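 An Axon 4000B scanner gave the binding signal as per-feature fluorescence intensity in arbitrary units. This followed washing of a custom Agilent array that had been incubated for 1 h at 25 °C with 200 nM protein in PBS, 2% BSA, salmon testes DNA and 50 µM zinc acetate. The proteins were transcription factors fused at the N-terminus to polyhistidine and DsRed, expressed in E. coli BL21-CodonPlus and purified on Ni–NTA.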

Sequence of OsWRKY34 (Q0JBA9 entry or part of it): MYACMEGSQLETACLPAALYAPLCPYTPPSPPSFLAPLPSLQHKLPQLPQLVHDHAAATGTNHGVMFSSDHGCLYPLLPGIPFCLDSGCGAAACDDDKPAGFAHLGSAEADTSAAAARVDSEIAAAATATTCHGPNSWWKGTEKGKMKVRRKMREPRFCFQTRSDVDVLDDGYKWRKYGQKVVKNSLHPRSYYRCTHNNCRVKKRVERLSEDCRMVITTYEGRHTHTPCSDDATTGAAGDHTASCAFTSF

Going from “AGGAGAGGGGTTTACTCGGTTGAGGATTTTCTTGTTCTCACGGAGTCACCTAGTGCAG” to “GGTGGGCGGAGTGGGAGGGGAGGCATCGGCGCCTCGGTGGCGGAGTCACCTAGTGCAG”, the binding signal rises from 8180 fluorescence intensity (a.u.) to 16800 fluorescence intensity (a.u.).

Compared with “ACGTGGAGTCACGTGACTGGGCCGTGCCACTTTTTTTTATCGGAGTCACCTAGTGCAG”, “AGTCAATATCTTGCTTTGATACCTTTTTTTTTGCATTTTTCGGAGTCACCTAGTGCAG” is lower in binding signal: 9360 fluorescence intensity (a.u.) for the first, 8050 fluorescence intensity (a.u.) for the second.

Going from “ACAACACGCCGCCTCGCCTGCCCATCCCGTCCAACCCACGCGGAGTCACCTAGTGCAG” to “GATTGGTTGAAAATGTTTCTATTCTTAATGAATATCCTATCGGAGTCACCTAGTGCAG”, the binding signal falls from 9200 fluorescence intensity (a.u.) to 8080 fluorescence intensity (a.u.).

Going from “CCATCCACGCGACGCGGCACAACCTCCCGCGCCCAACACACGGAGTCACCTAGTGCAG” to “CCTTCTTGTCCTGCTCCCGCGCCGGCTCCGACCGGGTCCTCGGAGTCACCTAGTGCAG”, the binding signal falls from 8760 fluorescence intensity (a.u.) to 8600 fluorescence intensity (a.u.).

Compared with “AGTACATGGGCTTTCCATAATTGGTTTATACGTGGTTATTCGGAGTCACCTAGTGCAG”, “CTCTGAATGGCCTTGTCACCCTTTTTATTCATTCATGCTCCGGAGTCACCTAGTGCAG” is higher in binding signal: 8260 fluorescence intensity (a.u.) for the first, 9200 fluorescence intensity (a.u.) for the second.

First: TGTCCTTATCATCTTTGATCAAGTTTTTCTCTTTTCCTATCGGAGTCACCTAGTGCAG
Second: CTCTTTTTTTTTCTTCCACTACGCTCCAAAACTTCTCTCCCGGAGTCACCTAGTGCAG
The binding signal of the first is higher: 9480 fluorescence intensity (a.u.) for the first, 8790 fluorescence intensity (a.u.) for the second.

First: CCTTAGTCAGCCTCTGCTTCTGCTCCGTGCTCGCCGGCGCCGGAGTCACCTAGTGCAG
Second: TACTGGGGAATCGGTGGTGGTGGCGGCGGCGGTGGCGGCGCGGAGTCACCTAGTGCAG
The binding signal of the first is higher: 12600 fluorescence intensity (a.u.) for the first, 9690 fluorescence intensity (a.u.) for the second.

Compared with “CCCGCGGCGGCGGGGTGGAGGCGACGGCGGTGGTGGTGGGCGGAGTCACCTAGTGCAG”, “TGTGGCGGGGAGGGAGGGAGGGAGAAGGGGCGGCGTGTTGCGGAGTCACCTAGTGCAG” is higher in binding signal: 8590 fluorescence intensity (a.u.) for the first, 16600 fluorescence intensity (a.u.) for the second.

First: GGAATCTGGGAGGTGGGTGGGCCCCACGGCGGAGACTCCGCGGAGTCACCTAGTGCAG
Second: ACGCAGGGGAGGGAGGGAGCGGTGGTGGTGGCGGCGGCGCCGGAGTCACCTAGTGCAG
The binding signal of the first is higher: 17200 fluorescence intensity (a.u.) for the first, 14000 fluorescence intensity (a.u.) for the second.

Compared with “GCGGCCGGCCGAGGGGTGGGAGCCGTCCGATCGCGGCGCGCGGAGTCACCTAGTGCAG”, “CTCATCCGAGTGGGTGGGCGGGGAGAGATCTAGGGCTTGCCGGAGTCACCTAGTGCAG” is higher in binding signal: 8550 fluorescence intensity (a.u.) for the first, 11700 fluorescence intensity (a.u.) for the second.

First: CGATCCGCTTGCAGGCGGCGGCGGCGGGAGGGTGGTGGGGCGGAGTCACCTAGTGCAG
Second: GGGGCGGAGATCTGGGAGGAGGAGGAGGAGGTGGTGGTGGCGGAGTCACCTAGTGCAG
The binding signal of the first is higher: 18000 fluorescence intensity (a.u.) for the first, 14500 fluorescence intensity (a.u.) for the second.

First: GTGCGTGGGGCGAAGGGAGGGGAAGAAGAAGAAGGAGAAGCGGAGTCACCTAGTGCAG
Second: GCCTCGATCGCGGCGGTGGCGGTGGGGAGGGGAGCGCACCCGGAGTCACCTAGTGCAG
The binding signal of the first is lower: 8080 fluorescence intensity (a.u.) for the first, 19000 fluorescence intensity (a.u.) for the second.

Compared with “TGAAGGGCGGGAGGGGCGTTGCGCGGGAGTGGCCGCGCGGCGGAGTCACCTAGTGCAG”, “ATCCGTCCGTTTCGTTCCGTACGAACCGCCGGCGTTCAAACGGAGTCACCTAGTGCAG” is lower in binding signal: 8670 fluorescence intensity (a.u.) for the first, 8580 fluorescence intensity (a.u.) for the second.

Going from “GCCTCCGCCGCCGCCGCCGCCCGCCGGCCATCTCCGTCGACGGAGTCACCTAGTGCAG” to “CAATGTATTCAGGTACGCCGATTATTTGGTTGGTAGTAGTCGGAGTCACCTAGTGCAG”, the binding signal falls from 13900 fluorescence intensity (a.u.) to 11500 fluorescence intensity (a.u.).

Going from “ATACTCGCTCCGTGTTTTAATATATGACGCTGTTGATTTTCGGAGTCACCTAGTGCAG” to “GCTCGGTGTGGCGATCTCACAGCCGCATATCGCATTTCACCGGAGTCACCTAGTGCAG”, the binding signal falls from 12700 fluorescence intensity (a.u.) to 8680 fluorescence intensity (a.u.).

Compared with “GGCCCCACGTTTCATCCTCACGACCGTGTCCAACCCAGGGCGGAGTCACCTAGTGCAG”, “CGCGCGGTCGAGGAGGGTGGGGCCGCCGCGCTCACCTCCGCGGAGTCACCTAGTGCAG” is lower in binding signal: 10300 fluorescence intensity (a.u.) for the first, 8480 fluorescence intensity (a.u.) for the second.

Compared with “GAGGTGGTGGAGCGAGGTGGAAGAGGGCGCGGGTGGCGGGCGGAGTCACCTAGTGCAG”, “TGTGGTGGCGAGCGGCACGGAGGCGGGGCGGTGGAGGGAGCGGAGTCACCTAGTGCAG” is higher in binding signal: 9480 fluorescence intensity (a.u.) for the first, 9670 fluorescence intensity (a.u.) for the second.

Compared with “AAGAGGGCGCGGGTGGCGGGGATGGGCGAGGGGAAGGCGGCGGAGTCACCTAGTGCAG”, “CGGTGGTGGTGGATGCTGGCGCTGGCGGTGGGCGCGAGCTCGGAGTCACCTAGTGCAG” is lower in binding signal: 17700 fluorescence intensity (a.u.) for the first, 10100 fluorescence intensity (a.u.) for the second.

Compared with “CGTCGGTAGGGAGGAGGAGGAGGAGGAGGTGGTGGTGGTGCGGAGTCACCTAGTGCAG”, “TGGTTTTATAGGCGTGGGGTGTGGAGCTTCGAGGGGAAGGCGGAGTCACCTAGTGCAG” is higher in binding signal: 12000 fluorescence intensity (a.u.) for the first, 13900 fluorescence intensity (a.u.) for the second.

Compared with “GAAGAGGAGAGAGGAAGAGAGGTGGAAAGGGGAGGGGAAGCGGAGTCACCTAGTGCAG”, “ATCTCCGTCGGTGGGGAAAAGGAGGTGGGGAGGGGAGGAGCGGAGTCACCTAGTGCAG” is higher in binding signal: 9460 fluorescence intensity (a.u.) for the first, 18800 fluorescence intensity (a.u.) for the second.

First: GCTTTGGTCGGTTGGGGTGGGCTGGATGCGCCTCCGCGCTCGGAGTCACCTAGTGCAG
Second: TGGAGTGGAGTTTCGATAGGTGTGGCGGGGAGGGAGGGAGCGGAGTCACCTAGTGCAG
The binding signal of the first is lower: 17800 fluorescence intensity (a.u.) for the first, 19800 fluorescence intensity (a.u.) for the second.

With “GTGGCGCGAGGGGAGGGAAGGGTAGGGCGGCGCGGCGGCGCGGAGTCACCTAGTGCAG” the binding signal was 9730 fluorescence intensity (a.u.).
